Source: ChEMBL document CHEMBL4513216, “Probing the Open Global Health Chemical Diversity Library for Multistage-Active Starting Points for Next-Generation Antimalarials” (ACS Infect Dis, 2020)
Hit rate of the full screen: of about 65,000 compounds, about 2,100 (3.2%) showed an effect of 50% or more. The median lay at about -52%. The entries come from a sample that favours strong results as a whole.

tested on: Plasmodium falciparum; test: Screen against P. falciparum Asexual Blood Stage (ABS), at 5uM; format: functional, Dd2; conditions: tested at 5 uM

Row | Compound | INHIBITION [%]
1 | C[C@H]1C[C@@H]2CCN(Cc3ccco3)C[C@H]2O1 | -32
2 | Cc1ccc(N2C[C@@H]3CN(Cc4ccsc4)CCO[C@@H]3C2)nn1 | -56.6
3 | CC(C)N1CCC2(CC1)C(=O)N(c1cccnc1)c1ccc(F)cc12 | 65.4
4 | Cc1nc(O)cc(CNC(=O)CC[C@@H]2CCCN3CCCC[C@H]23)n1 | -4.68
5 | O=C(c1ccncc1)N1CCN2C[C@H](Oc3cncnc3)C[C@H]2C1 | -105
6 | CCOC[C@@H]1CCC[C@@]12CN(Cc1cccnc1)CCO2 | -129
7 | CCN1CCN(C(=O)COc2ccc(CN(C)S(C)(=O)=O)cc2)CC1 | 3.25
8 | O=C1NC2(CCc3ccccc31)CCN(Cc1cccnc1)C2 (configuration not stated) | -111
9 | CCCN1CCN(C(=O)c2cccc(C)n2)[C@H]2CS(=O)(=O)C[C@H]21 | -129
10 | CCc1cccnc1NCc1cnc(N2CCOCC2)nc1 | -53.7
11 | COc1cccc(C2SCC(=O)Nc3n[nH]cc32)c1OC(C)C (configuration not stated) | -75.3
12 | Cc1ccc(N2CCO[C@H]3CN(Cc4cnn(C)c4)C[C@H]32)nn1 | 7.68
13 | N#CC1(c2ccccc2)CCN(C(=O)C2CCCN(C(N)=O)C2)CC1 (configuration not stated) | -142
14 | O=C(N1CCOCC1)N1CCCC2(CCCNC2)C1 (configuration not stated) | -45.8
15 | Cc1c(CC(=O)N2CCN(C(C)C)CC2)nnn1-c1ccccc1 | -40.6
16 | O=C(c1ccc2c(c1)COC2)N1CCC(Nc2ccccc2)CC1 | -162
17 | CN1CCCC1CCn1ccnc1-c1nc2ccccc2[nH]1 (configuration not stated) | 72.2
18 | Nc1nc(N)c2c(n1)OC1(COCCN(Cc3nccs3)C1)C2 (configuration not stated) | -134
19 | O=C(c1ccc(-n2ccnc2)nc1)N1CCN2CCCCC2C1 (configuration not stated) | -56.6
20 | O=C(c1ccnnc1)N1CCN2C[C@H](Oc3cccnc3)C[C@H]2C1 | 5.43
21 | O=C1CO[C@@H]2CN(Cc3ccsc3)C[C@H]2N1Cc1ccncc1 | -56.6
22 | Cc1nc[nH]c1CN(Cc1ccccc1)Cc1nccs1 | 75.7
23 | CCc1ccc(C2c3nc[nH]c3CCN2Cc2nccn2CC)nc1 (configuration not stated) | 90.1
24 | Cc1[nH]c(C2(N)CCCCC2)nc(=O)c1C | -60
25 | Cc1n[nH]c(C)c1CNC(=O)c1cn(CCC2CCCCN2)nn1 (configuration not stated) | -24.9
26 | Cc1ccsc1CNCC1CCCN1c1cccnn1 (configuration not stated) | 78.8

Row | Compound | INHIBITION [%]
27 | c1cc(CO[C@H]2CC[C@H]3[C@H]2OCCN3Cc2nccs2)ccn1 | -84.3
28 | Cc1nc(O)cc(CN2CC=C(c3cnn(-c4ccccc4)c3)CC2)n1 | -90.2
29 | O=C(NCc1cccnc1)C1=NOC2(CCCN(CCO)C2)C1 (configuration not stated) | -58.4
30 | Cc1ccccc1N1CCCN(CC2(O)CCCNC2)CC1 (configuration not stated) | 87.7
31 | NCC(=O)N1CCCC1c1ccc(C(=O)NCc2ccoc2)s1 (configuration not stated) | 92.6
32 | CC(C)CN1C[C@@H]2C[C@H](C(=O)Nc3cccnc3)[C@H](C1)O2 | -48.5
33 | Cc1cc(NC2CC3(CCN(Cc4csc(C)n4)C3)C2)ncn1 (configuration not stated) | -142
34 | CN(C)CCN1CCN(CC2CC2)c2ncccc2C1 | 10.4
35 | Cc1ccc(CN2CCC3(CC2)CCN(Cc2ccoc2)CC3)cc1 | 92.7
36 | Cc1cc(-c2nn(C)c(Cl)c2CN2CCCCC(N)C2)no1 (configuration not stated) | 70.3
37 | COc1ccccc1OCCCN(C)c1cc(C)nc(N)n1 | 73.5
38 | O=C1Nc2ccccc2CC12CCN(CCO)C2 (configuration not stated) | -93.6
39 | COc1ccccc1-c1ncc(CN2CCCC[C@H](N(C)C)C2)s1 | 70.3
40 | N#Cc1cccc(CN2C[C@@H]3CN(c4ncccn4)C[C@@H]3C2)c1 | 19
41 | CC(C)Nc1nc2c(c(NC3CC3)n1)CN(C(=O)Cc1ccsc1)CC2 | 75.6
42 | O=C1CSC(c2ccncc2)c2c(n(C3CCOCC3)[nH]c2=O)N1 (configuration not stated) | -84.2
43 | CC(O)CN1CCC(CNCc2cccc(C(F)(F)F)c2)CC1 (configuration not stated) | 83.1
44 | O=C(c1c[nH]c(=O)c(Cl)c1)N1C[C@H]2CC[C@@H](C1)N(CC1CCC1)C2 | -110
45 | Cn1nc(-c2cccs2)cc1[C@H]1CN2CC[C@H]1C[C@@H]2CN | -26
46 | Cc1cc(CN2CCc3nc(-c4ccncc4)nc(O)c3CC2)c(C)s1 | 91
47 | CN(C(=O)c1ccon1)[C@@H]1CCC[C@@H](Oc2ccccc2)[C@@H]1O | 79.8
48 | CC(C)c1nc(CC(=O)N2CCN(C)CC2c2ccccc2)cs1 (configuration not stated) | -16.5
49 | COCCN1CCN(Cc2ccco2)Cc2ccc(C)nc21 | -85
50 | CNC(=O)[C@H]1C[C@@H]2CN(Cc3cccnc3OC)C[C@@H]2N1C(C)C | 21.8
51 | Cc1ccccc1CC(C)NCc1c(C)nn(C)c1N1CCOCC1 (configuration not stated) | 65.8
52 | O=C1C[C@H]2[C@@H](CCN2Cc2ccccn2)N1Cc1cccnc1 | -99.2

Row | Compound | INHIBITION [%]
53 | COC(=O)c1ccc(C2SCC(=O)Nc3c2cnn3C2CCCC2)cc1 (configuration not stated) | -86.9
54 | Cc1nn(-c2ccc(C(=O)O)cc2)c2c1C(c1ccsc1)SCC(=O)N2 (configuration not stated) | -82.6
55 | COc1cccc(CNCc2ccc(F)c(Cl)c2)c1O | 80
56 | Cc1cc(CN2CCN(C(=O)Cc3ccccc3F)CC2)on1 | -206
57 | Cn1cc(C(=O)NCc2cncc3c2CCNC3)cn1 | -118
58 | O=C(N[C@H]1COC[C@@H]1N1CCCC1)c1c[nH]nc1C1CCCCC1 | -18.2
59 | Cc1ccc2nc(C)cc(C(=O)N[C@H]3COC[C@@H]3N3CCOCC3)c2c1 | -169
60 | CN(Cc1cncnc1)[C@H]1CN(CC2CC2)[C@@H]2CCCO[C@@H]21 | 4.52
61 | CC(C)n1cc(C(=O)NC2CN3CCC2CC3)c2ccccc21 (configuration not stated) | -24.9
62 | CCCc1nc2c(c(C)c(C)n2CCN(C)C)c(N)c1CC | 89.9
63 | CO[C@H]1CCN(c2ncc(F)cn2)[C@@H]2CN(Cc3ccco3)C[C@H]12 | 63.7
64 | CCc1nc(N)nc(N2CCCC3(CCN(C)CC3)CC2)c1C | 76.1
65 | Cc1ccnc(NCCNC(=O)C2CC3(CCNCC3)CN2C)c1 (configuration not stated) | -81.4
66 | CSc1ccccc1C(=O)C1CCCN(Cc2ccccn2)C1 (configuration not stated) | -41.1
67 | Cc1sc2nc(C(F)(F)F)nc(N3CCCN(C)CC3)c2c1C | 76.1
68 | CC(C1CCN(Cc2c(Cl)ccc(O)c2Cl)CC1)N1CCN(C)CC1 (configuration not stated) | 87.2
69 | CCc1cc(CNCc2ccccc2N(C)C2CCN(C)CC2)on1 | 74.5
70 | COc1ncc(CN2CCC3(CCCN(CC4CCC4)C3)C2)cn1 (configuration not stated) | -57.4
71 | NC(=O)CN1CCCN(C(=O)COc2cccc(F)c2)CC1 | -58.7
72 | Cn1ncc2c(NC3CCSC3)nc(-c3ccncc3)nc21 (configuration not stated) | 83.1
73 | CC1(C)CN(C(CNC2=NCCN2)c2ccc(Cl)cc2)CCO1 (configuration not stated) | 83
74 | O=C(c1[nH]nc(C2CC2)c1Cl)N1CCN(S(=O)(=O)c2ccccc2)CC1 | 75.8
75 | Cc1ccc(C)c(N2CCN(CC3(O)CCNC3)CC2)c1 (configuration not stated) | 85.9
76 | Cc1noc(C)c1CN1CCCC2(CCN(CC3CCCC3)C2)C1 (configuration not stated) | 83.1
77 | Cc1ccc(C(=O)N2C[C@H](N3CCOCC3)[C@@H]3OCCC[C@@H]32)cn1 | -62.2
78 | CCC(O)CN1CCN(C(=O)Cc2c(C)nc(C)[nH]c2=O)CC1 (configuration not stated) | -143

Row | Compound | INHIBITION [%]
79 | C[C@@H]1C[C@@H]2CCN(Cc3ccccn3)C[C@H]2O1 | -25.2
80 | Fc1cccc(O[C@@H]2C[C@H]3CN(Cc4ccncc4)CCN3C2)c1 | -111
81 | Cn1ncc(NCc2cccc(OCC(F)(F)F)c2)c(Cl)c1=O | -44.7
82 | O=C1C[C@H]2[C@@H](CCN2Cc2ccccn2)N1CCN1CCOCC1 | 27.7
83 | Cn1ccnc1CN1CCC2(CC(=O)N(c3ccccn3)C2)C1 (configuration not stated) | -145
84 | COC(=O)NCCC(=O)NC(C)Cc1cccc(Br)c1 (configuration not stated) | -15.7
85 | CN1C(Cn2cccn2)C[C@@H]2CN(Cc3cccnc3)CC[C@@H]21 (some centres not stated) | 11.2
86 | CC(C)(C)n1cc(C(=O)O)c(-c2ccc(F)cc2F)n1 | -86.4
87 | O=C(Cn1ccc2ccc(Br)cc21)NC[C@@H]1CCCN2CCCC[C@H]12 | 79.3
88 | CN(Cc1cc(C2CC2)on1)C(=O)CN1CC(c2ccccc2)CC1=O (configuration not stated) | -67.9
89 | CN(CCc1cccc2ccccc12)Cc1nc(N)nc(N(C)C)n1 | 92.2
90 | Cn1cc(C2=CCN(CCCOc3ccc(C(N)=O)cc3)CC2)cn1 | -64.5
91 | Fc1cnc(N2CC3(CCN(Cc4ccsc4)C3)C2)nc1 | 3.41
92 | CN(C)C(=O)CN1CC[C@H]2[C@H]1CCN2c1ncccn1 | -109
93 | Cc1cnc(CN2CC=C(c3c[nH]c4ncccc34)CC2)o1 | 12.6
94 | O=C(Nc1ccccc1)[C@H]1C[C@H]2CN(Cc3cccnc3)C[C@@H]1O2 | -15
95 | O=C1[C@H]2CN(Cc3ccoc3)C[C@H]2CN1Cc1cccnc1 | -10
96 | CCN(C)C[C@@H]1CN(S(=O)(=O)c2cccc(Cl)c2)C[C@@H]1CO | 75.3
97 | c1cncc(OC[C@]23COC[C@H]2CN(Cc2ccsc2)C3)c1 | 20.3
98 | Cc1ncc(CN2CCC3(CCCN(CC4CCC4)C3)C2)cn1 (configuration not stated) | -45.2
99 | COc1cccc(-n2ccc3nc(N4CCCC4)ncc3c2=O)c1 | 91.7
100 | Cc1ccc(CN2CCC3(CC2)CC3CN(C)Cc2cccnc2)o1 (configuration not stated) | 70.8
101 | Cc1cccc(CN2CC[C@H]3OCC[C@@]3(C(=O)N3CCCO3)C2)n1 | -77.9
102 | O=C(NCc1ccccn1)[C@H]1COC[C@H]2CN(CC3CC3)C[C@H]21 | -35.7
